Source: PubChem (National Center for Advancing Translational Sciences (NCATS))
VP16 counter – counter-screen for ROR gamma inhibitors: Gal4-VP16 reporter; Potency, µM (doses to about 53.6 µM), inactives show at the highest dose activity, negative = inhibition, actives largely listed as inhibitors; 3.5% of 310,000 active; Drosophila S2 Gal4-VP16 UAS-luciferase, luminescence, 20 h;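 further: Gal4-VP16 expression switched on by copper sulfate through the metallothionein promoter; potency means the concentration at half of the fitted maximal effect; on the % scale 0 is the no-effect control and ±100 the full control effect; nearly all actives have a fitted effect of over 50% in size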
TRPV1 potentiator – human TRPV1 potentiation; Q8NER1; TRPV1-expressing cells, Fluo-8 calcium influx, capsaicin EC20 potentiation; potentiation, % at 8.33 µM; 0.02% of 320,000 active; AID 540277; in the data active means potentiation above about 80%; inconclusive means between about 30% and that limit; further: 0% is about no effect
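Cells expressing TRPV1 were dye-loaded with Fluo-8 and read kinetically: 10 s baseline, 3 min after compound (agonist portion), then 2 min after EC20 capsaicin (allosteric enhancer portion). Calcium-bound dye fluorescence at 480/520 nm.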
TRPV1 ag – agonists of human vanilloid receptor 1 (TRPV1). Q8NER1. TRPV1-expressing cells, Fluo-8 calcium influx, agonist mode. activation, % at 8.33 µM. 0.19% of 320,000 active. AID 540275; in the data active means activation above about 80%; inconclusive means between about 30% and that limit; further: 0% is about no effect
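TRPV1-expressing cells were cultured overnight at 35.5C and loaded with Fluo-8 calcium dye for 40 to 90 min at room temperature. After a 10 s baseline, compound was added and calcium influx was read kinetically for 3 min (ex 480/em 520 nm).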
uPA surface inh – blocks generation of uPA at the cell surface; Potency, µM (titrated, usually from 38.3 µM), for inactives: top-dose activity change, negative = inhibition, most hits filed as inhibitors; cell surface uPA generation assay, qHTS; 0.31% of 330,000 active; active means well fitted inhibition curve with a large enough effect; inconclusive means small, poorly fitted or top-dose-only effect; inactive means no such curve, though single readings can be large or run the other way; tested in mouse RAW 264.7 cells; further: potency means the concentration at half of the fitted maximal effect; on the % scale 0 is the no-effect control and ±100 the full control effect; nearly all actives have a fitted effect of over 55% in size
RORg inh – ROR gamma (mouse) transcription inhibition; P51450; 5.4% of 310,000 active; Drosophila S2 Gal4-RORgamma UAS-luciferase reporter, 20 h; Potency, µM (titrated, usually from 53.6 µM), for inactives: at the top dose activity change, negative = inhibition, most hits filed as inhibitors; further: potency means the concentration at half of the fitted maximal effect; on the % scale 0 is the no-effect control and ±100 the full control effect; nearly all actives have a fitted effect of over 60% in size
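Luminescence from a UAS-regulated Photinus luciferase reporter in stably transfected Drosophila Schneider cells is measured; decreased signal marks ROR gamma inhibition. Fusion expression is induced by 700 uM copper sulfate for 20 hr.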
The depositor's hits bear a star; u = inconclusive; x = no result given; [ ] = another dose, or the depositor's remark. The list is not random: actives were taken first. Their share in the collection is about 5.8%. Unless noted, the call rests on the fitted dose curve; in most records, active means well fitted curve in the direction sought with a large enough effect; inconclusive means small, poorly fitted or top-dose-only effect, or another doubt; inactive means no such curve, though single readings can be large; an effect the other way counts as inactive or inconclusive.

SMILES	VP16 counter	TRPV1 potentiator	TRPV1 ag	uPA surface inh	RORg inh
N#C/C(=C(/O)COC(=O)CCCNC(=O)c1ccc(Cl)cc1)c1nc2ccccc2[nH]1	u	8	1	-3%	11µM*
FC(F)(F)c1cccc(/C=N/NC(=S)NC2CCCCC2)c1	6.3µM*	-3	9	6%	0.56µM*
NC(=S)N/N=C/c1ccc(Br)o1	u	-16	0	3%	3.5µM*
COc1cc(CCCN2C(=S)NC[C@@H]2Cc2ccccc2)cc(OC)c1OC	u	18	8	8%	10µM*
COc1ccc(CNC(=O)c2ccc(S(=O)(=O)NCc3ccco3)cc2)cc1	x	22	-2	4%	x
Fc1ccc(/C=N/n2c(-c3cccs3)n[nH]c2=S)cc1	4µM*	-1	17	-1%	2µM*
COc1ccc(N2CCN(CC(=O)Nc3nnc(-c4ccccc4)s3)CC2)cc1	u	-10	20	-5%	10µM*
Cc1ccc(NC(=S)NC2CCCC2)cc1C	3.5µM*	-19	26	-3%	2.8µM*
CCOc1ccc(NC(=O)c2ccc(NC(=O)Cc3n[nH]c(=O)c4ccccc34)cc2)cc1	-21%	8	5	-1%	-3%
O=C(/C=C/c1ccco1)NC(=S)Nc1ccccc1N1CCOCC1	8.9µM*	-12	u	-4%	2.8µM*
COc1ccc(OC)c(/C=N/NC(=O)C(O)c2ccccc2)c1 (stereo not drawn)	2%	5	0	0%	-3%
Cc1cc2c(cc(C(=O)NCCCN3CCOCC3)n2Cc2ccc(Cl)cc2)o1	10µM*	5	-3	3%	u
Cc1cc(C(=O)N/N=C/c2cc(Br)ccc2OC(=O)c2ccc(Br)cc2)n[nH]1	7.1µM*	5	-7	x	8.9µM*
CC12C(=O)N(Cc3ccco3)C(=O)C1C1c3ccccc3C2c2ccccc21 (stereo not drawn)	-26%	1	0	-2%	-5%
COc1cc2ccccc2cc1C(=O)Nc1ccc(C)cc1	u	4	u	20µM*	u
CCc1ccccc1NC(=S)NCCSc1ccc(Cl)cc1	7.1µM*	-9	28	-2%	1.1µM*
Cc1cc(C)c2cc(C(=O)Nc3ccc(C)c(F)c3)[nH]c2c1	-27%	-8	u	-6%	-37%
CCCN(CCC)S(=O)(=O)c1ccc(C(=O)Nc2nnc(CSC)o2)cc1	1.3µM*	6	0	-6%	0.89µM*
Cc1cc(C)cc(NC(=S)NCCN(C2CCCCC2)C2CCCC2)c1	0%[10 µM]	8	20	-2%	4.5µM*
COCCCN1C(=O)c2ccc(C(=O)N3CCN(c4ccccc4OC)CC3)cc2C1=O	3%	-11	-1	1%	4%
Nc1ccc2nc(-c3cccc(-c4nc5ccc(N)cc5[nH]4)n3)[nH]c2c1	-27%	-9	3	-5%	10%
CCc1ccccc1N/N=C(/C)c1c(O)cc(C)oc1=O	-6%	-2	0	5%	24%
N#CC1C(C#N)N2CCCN2C1c1ccc(Br)cc1 (stereo not drawn)	-1%	27	-3	1%	3%
N#CCCn1cnc2c1NC=NC2Cl (stereo not drawn)	0%	x	x	x	-2%
Cc1cccc(-n2cc(-c3ccc([N+](=O)[O-])cc3)[nH]c2=S)c1	4µM*	-9	13	8%	7.1µM*
SMILES	VP16 counter	TRPV1 potentiator	TRPV1 ag	uPA surface inh	RORg inh
O=C(NC(=S)Nc1cccc2cnccc12)c1ccccc1	u	-9	u	-4%	10µM*
COc1ccc(C(=O)NC(=S)Nc2cccnc2)cc1Cl	-8%	5	-2	2%	10µM*
COCCCn1cn[nH]c1=S	6%	9	1	-16%	-22%
C=CCSc1n[nH]c(-c2ccc(OCCCC)cc2)n1	8.9µM*	3	1	-26%	8.9µM*
Cc1cc(C)cc(NC(=S)Nc2ccccn2)c1	4.5µM*	13	5	-5%	1.1µM*
O=C(C1CCC1)N1CCN(c2ccc(C(F)(F)F)cc2[N+](=O)[O-])CC1	4µM*	12	0	u	7.1µM*
OCC1OC(c2ccc3c(c2)OCO3)C=CC1Oc1ccc(C2CCCC2)cc1 (stereo not drawn)	4%[10 µM]	x	x	x	6%[10 µM]
